Reference: the supplement of paper PMC11732987, “Enantioselective OTUD7B fragment discovery through chemoproteomics screening and high-throughput optimisation” (Communications Chemistry, 2025)

Tests used:
Assay in all cases: log2 ratio of Biotin-Ahx-Ub-VS probe labelling (fragment/DMSO); higher = less target engagement (more negative = stronger competition), active = hit call of the paper (q ≤ 0.05, log2 ratio ≤ -1)
Conditions in all cases: compound concentration: 200 uM; treatment time: 3 h
USP19 = target: T1, USP19 (UniProt O94966)
T1 sequence (whole entry): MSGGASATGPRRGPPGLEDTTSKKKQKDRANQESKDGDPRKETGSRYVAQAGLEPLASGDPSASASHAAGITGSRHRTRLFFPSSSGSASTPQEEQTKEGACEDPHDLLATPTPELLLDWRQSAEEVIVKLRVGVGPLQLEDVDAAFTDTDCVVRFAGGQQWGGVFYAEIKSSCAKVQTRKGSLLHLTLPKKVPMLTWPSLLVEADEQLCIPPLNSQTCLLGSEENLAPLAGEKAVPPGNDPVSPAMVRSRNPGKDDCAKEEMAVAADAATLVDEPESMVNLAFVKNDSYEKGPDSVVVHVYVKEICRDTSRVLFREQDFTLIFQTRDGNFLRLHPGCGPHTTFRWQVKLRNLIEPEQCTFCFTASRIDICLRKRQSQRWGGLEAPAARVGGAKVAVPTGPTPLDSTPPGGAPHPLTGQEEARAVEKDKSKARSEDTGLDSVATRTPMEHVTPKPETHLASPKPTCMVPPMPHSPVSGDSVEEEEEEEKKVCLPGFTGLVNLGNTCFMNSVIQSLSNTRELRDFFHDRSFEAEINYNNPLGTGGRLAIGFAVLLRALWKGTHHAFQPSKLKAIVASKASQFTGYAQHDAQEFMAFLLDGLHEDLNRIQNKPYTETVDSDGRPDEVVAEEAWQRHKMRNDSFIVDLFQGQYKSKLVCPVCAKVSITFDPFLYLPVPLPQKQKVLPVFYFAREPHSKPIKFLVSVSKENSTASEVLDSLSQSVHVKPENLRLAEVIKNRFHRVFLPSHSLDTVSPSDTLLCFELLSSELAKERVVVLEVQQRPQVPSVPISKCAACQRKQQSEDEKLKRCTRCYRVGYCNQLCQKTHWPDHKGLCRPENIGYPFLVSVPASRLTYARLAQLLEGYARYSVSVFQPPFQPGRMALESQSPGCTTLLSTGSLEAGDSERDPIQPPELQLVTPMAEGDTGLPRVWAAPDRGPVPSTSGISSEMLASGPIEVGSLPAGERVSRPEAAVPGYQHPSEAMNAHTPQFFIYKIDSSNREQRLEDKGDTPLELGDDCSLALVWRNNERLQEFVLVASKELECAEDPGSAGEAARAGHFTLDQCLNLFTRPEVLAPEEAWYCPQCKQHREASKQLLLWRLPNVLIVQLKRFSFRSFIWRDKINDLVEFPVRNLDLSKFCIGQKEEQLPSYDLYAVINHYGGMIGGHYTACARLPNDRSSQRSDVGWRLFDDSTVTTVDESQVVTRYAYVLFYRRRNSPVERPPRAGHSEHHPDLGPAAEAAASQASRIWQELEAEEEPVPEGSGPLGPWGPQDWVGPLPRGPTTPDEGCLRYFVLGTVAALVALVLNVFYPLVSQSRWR
Procedure, shortened: (§1)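 HEK293T lysate (495 µg per sample, in Tris/CHAPS/IGEPAL buffer with protease inhibitors) was exposed in triplicate for 3 h to fragment at 200 µM or to vehicle, then to Biotin-Ahx-Ub-VS at 0.5 µM final for 1 h. Labelled DUBs were enriched on NeutrAvidin, digested with LysC and trypsin, and analysed by diaPASEF LC-MS/MS. Spectronaut label-free quantities were normalised to the global median, and values are average log2 ratios of fragment over vehicle from an unpaired t-test. Only proteins with ≥2 unique peptides were used.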

USP22 = target: T2, USP22 (UniProt Q9UPT9)
T2 sequence (whole entry): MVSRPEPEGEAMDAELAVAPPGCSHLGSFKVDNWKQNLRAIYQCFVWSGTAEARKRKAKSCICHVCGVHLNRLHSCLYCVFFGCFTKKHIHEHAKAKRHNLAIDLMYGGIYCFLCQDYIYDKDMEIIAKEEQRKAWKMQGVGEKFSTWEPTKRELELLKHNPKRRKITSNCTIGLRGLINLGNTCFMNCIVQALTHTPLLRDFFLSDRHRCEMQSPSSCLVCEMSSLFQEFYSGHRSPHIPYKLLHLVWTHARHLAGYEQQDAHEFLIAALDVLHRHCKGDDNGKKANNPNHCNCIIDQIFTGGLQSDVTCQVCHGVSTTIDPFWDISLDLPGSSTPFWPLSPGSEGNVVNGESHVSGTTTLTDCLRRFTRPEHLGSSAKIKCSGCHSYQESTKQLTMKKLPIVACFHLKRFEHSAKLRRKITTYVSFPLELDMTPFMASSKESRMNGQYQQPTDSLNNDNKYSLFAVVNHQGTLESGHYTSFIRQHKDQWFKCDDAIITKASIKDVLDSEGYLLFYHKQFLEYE
Procedure, shortened: as §1

USP24 = USP24 (UniProt Q9UPU5)
Procedure, shortened: as §1

USP25 = target: T3, USP25 (UniProt Q9UHP3)
T3 sequence (whole entry): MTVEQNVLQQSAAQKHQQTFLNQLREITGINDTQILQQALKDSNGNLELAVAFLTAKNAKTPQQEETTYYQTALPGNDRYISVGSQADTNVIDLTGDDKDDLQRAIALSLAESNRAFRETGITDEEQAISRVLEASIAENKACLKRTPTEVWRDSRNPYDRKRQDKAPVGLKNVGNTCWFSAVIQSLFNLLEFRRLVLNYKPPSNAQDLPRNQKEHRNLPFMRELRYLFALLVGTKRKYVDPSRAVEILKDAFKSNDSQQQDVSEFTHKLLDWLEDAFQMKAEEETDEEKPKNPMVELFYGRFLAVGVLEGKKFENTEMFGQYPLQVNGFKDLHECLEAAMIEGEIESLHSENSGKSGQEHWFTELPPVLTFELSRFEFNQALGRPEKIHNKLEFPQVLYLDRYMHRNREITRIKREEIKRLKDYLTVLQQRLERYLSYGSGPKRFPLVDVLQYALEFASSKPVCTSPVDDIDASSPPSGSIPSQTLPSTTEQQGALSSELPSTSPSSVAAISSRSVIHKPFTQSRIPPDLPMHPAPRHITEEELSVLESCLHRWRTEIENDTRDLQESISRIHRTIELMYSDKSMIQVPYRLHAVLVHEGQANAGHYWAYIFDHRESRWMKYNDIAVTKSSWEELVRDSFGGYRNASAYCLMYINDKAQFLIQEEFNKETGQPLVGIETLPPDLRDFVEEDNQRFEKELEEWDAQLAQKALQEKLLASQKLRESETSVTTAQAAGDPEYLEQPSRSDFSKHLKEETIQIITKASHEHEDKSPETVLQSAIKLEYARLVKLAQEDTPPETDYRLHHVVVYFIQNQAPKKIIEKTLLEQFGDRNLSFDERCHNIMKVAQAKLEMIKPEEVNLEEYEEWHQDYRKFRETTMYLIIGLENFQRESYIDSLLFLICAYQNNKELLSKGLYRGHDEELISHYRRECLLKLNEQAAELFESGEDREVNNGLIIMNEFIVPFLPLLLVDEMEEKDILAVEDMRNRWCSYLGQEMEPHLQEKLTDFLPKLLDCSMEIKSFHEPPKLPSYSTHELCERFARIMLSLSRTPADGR
Procedure, shortened: as §1

USP28 = target: T4, USP28 (UniProt Q96RU2)
T4 sequence (whole entry): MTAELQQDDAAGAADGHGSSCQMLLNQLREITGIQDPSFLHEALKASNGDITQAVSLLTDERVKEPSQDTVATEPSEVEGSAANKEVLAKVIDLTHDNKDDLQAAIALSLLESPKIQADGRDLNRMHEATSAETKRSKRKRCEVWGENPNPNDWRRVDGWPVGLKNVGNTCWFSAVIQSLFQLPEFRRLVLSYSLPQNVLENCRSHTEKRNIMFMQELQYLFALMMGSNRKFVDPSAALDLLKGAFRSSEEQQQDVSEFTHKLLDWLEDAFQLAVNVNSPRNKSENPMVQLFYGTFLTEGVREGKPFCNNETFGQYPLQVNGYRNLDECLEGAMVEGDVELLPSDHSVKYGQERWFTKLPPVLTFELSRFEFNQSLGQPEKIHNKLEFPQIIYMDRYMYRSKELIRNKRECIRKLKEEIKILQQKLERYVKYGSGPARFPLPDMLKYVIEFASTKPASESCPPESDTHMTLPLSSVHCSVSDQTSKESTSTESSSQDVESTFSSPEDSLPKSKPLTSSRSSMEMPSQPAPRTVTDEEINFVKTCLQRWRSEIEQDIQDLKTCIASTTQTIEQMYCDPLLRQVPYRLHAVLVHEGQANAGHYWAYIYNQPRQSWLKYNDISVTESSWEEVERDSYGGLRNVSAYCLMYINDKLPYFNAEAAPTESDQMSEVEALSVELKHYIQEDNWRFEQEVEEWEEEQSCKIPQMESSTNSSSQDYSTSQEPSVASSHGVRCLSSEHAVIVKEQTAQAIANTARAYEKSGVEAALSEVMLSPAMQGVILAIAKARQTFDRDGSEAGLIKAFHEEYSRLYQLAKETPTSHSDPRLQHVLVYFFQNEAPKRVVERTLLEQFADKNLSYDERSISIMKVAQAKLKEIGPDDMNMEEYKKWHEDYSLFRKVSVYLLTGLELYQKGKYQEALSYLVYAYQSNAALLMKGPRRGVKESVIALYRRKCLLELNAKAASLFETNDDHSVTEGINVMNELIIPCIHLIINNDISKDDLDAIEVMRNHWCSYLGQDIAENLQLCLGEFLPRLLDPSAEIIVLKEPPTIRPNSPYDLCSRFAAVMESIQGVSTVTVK
Procedure, shortened: as §1

Measured: log2 ratio of Biotin-Ahx-Ub-VS probe labelling

Chain of USP24 (Q9UPU5 whole entry): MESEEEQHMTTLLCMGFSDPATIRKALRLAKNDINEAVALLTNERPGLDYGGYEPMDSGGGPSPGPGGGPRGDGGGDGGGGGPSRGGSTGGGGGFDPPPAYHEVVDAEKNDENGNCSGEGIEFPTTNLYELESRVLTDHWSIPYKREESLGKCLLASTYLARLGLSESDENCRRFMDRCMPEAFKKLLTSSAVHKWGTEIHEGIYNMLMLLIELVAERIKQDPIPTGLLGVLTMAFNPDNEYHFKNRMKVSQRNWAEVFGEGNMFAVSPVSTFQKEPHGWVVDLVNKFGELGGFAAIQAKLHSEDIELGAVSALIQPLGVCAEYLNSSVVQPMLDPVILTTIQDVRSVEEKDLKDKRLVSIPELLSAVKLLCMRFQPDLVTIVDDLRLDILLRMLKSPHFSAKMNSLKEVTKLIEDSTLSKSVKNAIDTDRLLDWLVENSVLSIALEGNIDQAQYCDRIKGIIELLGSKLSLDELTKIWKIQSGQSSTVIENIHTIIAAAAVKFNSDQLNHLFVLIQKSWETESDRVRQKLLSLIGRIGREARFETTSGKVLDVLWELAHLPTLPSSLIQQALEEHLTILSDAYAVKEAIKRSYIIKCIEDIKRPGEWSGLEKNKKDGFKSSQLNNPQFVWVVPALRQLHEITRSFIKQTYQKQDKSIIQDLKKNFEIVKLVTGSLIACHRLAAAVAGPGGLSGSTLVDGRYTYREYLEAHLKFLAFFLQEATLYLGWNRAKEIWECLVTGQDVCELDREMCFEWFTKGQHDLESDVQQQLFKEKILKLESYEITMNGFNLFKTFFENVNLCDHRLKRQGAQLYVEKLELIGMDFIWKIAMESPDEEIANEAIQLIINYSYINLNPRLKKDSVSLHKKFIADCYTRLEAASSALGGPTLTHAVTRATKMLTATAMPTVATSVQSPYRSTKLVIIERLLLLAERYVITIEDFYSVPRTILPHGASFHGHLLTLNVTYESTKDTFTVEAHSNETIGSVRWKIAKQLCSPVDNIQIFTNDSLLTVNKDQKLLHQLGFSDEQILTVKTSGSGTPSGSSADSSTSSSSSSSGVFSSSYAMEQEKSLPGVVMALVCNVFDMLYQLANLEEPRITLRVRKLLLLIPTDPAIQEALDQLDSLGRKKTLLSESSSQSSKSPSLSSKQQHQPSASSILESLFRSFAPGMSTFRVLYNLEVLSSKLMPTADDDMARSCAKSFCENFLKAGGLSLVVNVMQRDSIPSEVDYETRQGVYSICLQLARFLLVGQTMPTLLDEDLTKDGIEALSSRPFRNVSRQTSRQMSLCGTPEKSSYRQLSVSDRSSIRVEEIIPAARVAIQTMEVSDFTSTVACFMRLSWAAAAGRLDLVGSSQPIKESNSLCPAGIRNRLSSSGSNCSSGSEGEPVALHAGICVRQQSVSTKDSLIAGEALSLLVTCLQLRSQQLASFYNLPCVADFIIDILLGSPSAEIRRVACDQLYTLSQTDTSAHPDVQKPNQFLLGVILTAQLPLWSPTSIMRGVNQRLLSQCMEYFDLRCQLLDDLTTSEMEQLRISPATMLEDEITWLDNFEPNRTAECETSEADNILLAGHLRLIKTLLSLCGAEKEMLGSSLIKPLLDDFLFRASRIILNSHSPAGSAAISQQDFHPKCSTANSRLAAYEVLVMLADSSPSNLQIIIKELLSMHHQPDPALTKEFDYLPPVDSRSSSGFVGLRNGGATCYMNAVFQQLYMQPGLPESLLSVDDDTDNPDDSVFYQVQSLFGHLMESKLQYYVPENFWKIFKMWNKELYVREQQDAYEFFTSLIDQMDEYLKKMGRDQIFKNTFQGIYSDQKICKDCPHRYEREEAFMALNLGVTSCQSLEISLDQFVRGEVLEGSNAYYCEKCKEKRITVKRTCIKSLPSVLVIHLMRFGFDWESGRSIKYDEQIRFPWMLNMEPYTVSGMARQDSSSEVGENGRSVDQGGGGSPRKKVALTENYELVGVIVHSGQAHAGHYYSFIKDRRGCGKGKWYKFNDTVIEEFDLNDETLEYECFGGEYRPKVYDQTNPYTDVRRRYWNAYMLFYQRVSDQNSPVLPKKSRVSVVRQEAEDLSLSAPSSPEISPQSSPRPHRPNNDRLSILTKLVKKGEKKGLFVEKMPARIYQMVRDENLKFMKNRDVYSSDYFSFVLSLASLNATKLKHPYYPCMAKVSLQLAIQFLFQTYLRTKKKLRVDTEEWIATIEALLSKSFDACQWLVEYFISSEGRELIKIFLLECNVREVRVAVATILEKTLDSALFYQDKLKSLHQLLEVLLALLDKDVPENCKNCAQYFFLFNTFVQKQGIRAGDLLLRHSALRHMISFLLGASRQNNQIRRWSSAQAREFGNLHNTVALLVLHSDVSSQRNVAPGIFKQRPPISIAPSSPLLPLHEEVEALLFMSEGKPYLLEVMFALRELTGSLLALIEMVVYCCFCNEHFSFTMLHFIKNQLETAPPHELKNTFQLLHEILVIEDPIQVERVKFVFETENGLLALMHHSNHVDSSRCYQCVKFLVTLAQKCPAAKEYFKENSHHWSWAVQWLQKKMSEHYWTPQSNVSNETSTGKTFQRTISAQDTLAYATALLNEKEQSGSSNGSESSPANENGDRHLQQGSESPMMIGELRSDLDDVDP

CCCn1nccc1NC(=O)CCl
inactive: USP19 -0.237 | USP22 0.165 | USP24 -0.693 | USP25 -0.184 | USP28 -0.445
